# Assay outcomes deposited in PubChem by several laboratories.
# An excerpt weighted towards active compounds, which were near 4.2% of everything screened.
# DAX1 StAR inh: DAX1 (NR0B1) inhibition, primary screen. inhibition, % at 6.8 µM. 370,000 tested, 1.1% active. HEK293T StAR-luciferase reporter, SF-1/DAX-1 repression relief;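 active means inhibition above the mean over all tested compounds plus 3 SD, cut at about 3.6% in these data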;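 further: 0% = DAX-1 cells with DMSO and 100% = cells lacking DAX-1 with DMSO; higher inhibition means more luminescence from relief of DAX-1 repression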
# hgDAF-12 ag: agonists of H. glycines DAF-12 nuclear receptor. 370,000 tested, 1.8% active. AID 687014. HEK293 GAL4-hgDAF12 UAS-luciferase reporter, agonist luminescence; normalized to butyrate control. activation, % at 6.8 µM;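 active means activation above a cutoff set at the mean of all screened compounds plus 3 SD, cut at about 10% in these data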;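 further: 0% = DMSO wells and 100% = sodium butyrate wells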
# esBAF inh: blocks esBAF chromatin remodeling in mouse ES cells | Bmi1-luciferase knock-in reporter, 24 h; 100% = twice the neutral-well signal | reporter increase, % at 12.5 µM | 350,000 tested, 2% active | AID 602393; in the data active means activation above about 40%;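 further: 0% = median of the plate's neutral control wells and 100% = double that signal; a rise in the Bmi1 reporter signal indicates esBAF inhibition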
# hcDAF-12 act: H. contortus DAF-12 activation, primary screen | HEK293 hcDAF-12 lit1-tk-luc reporter, luminescence; 0% DMSO, 100% Δ7-dafachronic acid | activation, % at 6.8 µM | 370,000 tested, 1.4% active | AID 652067;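 active means activation above the mean of all tested compounds plus 3 SD, cut at about 5.5% in these data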;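 further: 100% = response to 3 µM Δ7-dafachronic acid high control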
# Wnt bcat act: Wnt/beta-catenin pathway activation. Wnt/beta-catenin reporter cell assay, activator, plate reader. activation, % at 9.35 µM. 300,000 tested, 1.2% active; in the data active means activation above about 30%, passing the limit was not always enough;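 further: 0% = neutral control wells and 100% = positive control wells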
# ssDAF12 agonist: activators of S. stercoralis DAF-12 nuclear receptor; HEK293 ssDAF-12/GRIP1 lit1-tk-luc reporter, luminescence; % of 3 µM dafachronic acid response; activation, % at 6.8 µM; 370,000 tested, 1% active; AID 652126;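 active means activation above the mean over all tested compounds plus 3 SD, cut at about 0.9% in these data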;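 further: 0% = DMSO-only wells and 100% = 3 µM delta7-dafachronic acid wells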
# * = called active by the depositor; u = inconclusive; x = no result shown.
SMILES,DAX1 StAR inh,hgDAF-12 ag,esBAF inh,hcDAF-12 act,Wnt bcat act,ssDAF12 agonist
CC(CNC(=O)COC(=O)c1cccnc1Cl)c1ccccc1 (stereo not given),3,5,1,1,2,1.2*
CCCNC(=O)C[C@H]1CC[C@@H]2[C@H](COC[C@H](O)CN2C(=O)CC)O1,x,x,0,x,x,x
COc1ccc(CCC(=O)Nc2nnc(C)s2)cc1,0,2,x,-1,63*,-1
CCOC(=O)N/N=C\C=C\c1ccc2c(c1)OCO2,1,5,x,1,50*,-1
O=C(Nc1nc(-c2ccc(F)c(F)c2)cs1)C1=COCCO1,0,0,53*,1,9,0
Cc1cc(C(=O)COc2ncnc3sccc23)c(C)n1C,1,4,55*,1,x,0
CN1[C@@H]2c3ccc(-c4cccc(F)c4)c(=O)n3C[C@H]1[C@H](CO)[C@H]2C(=O)Nc1nccs1,x,x,3,x,x,x
N#C/C(=N\Nc1ccccc1)C(=N)N1CCCCC1,3,12*,x,3,x,1
c1ccc(-c2ccc(OCCCn3cncn3)cc2)cc1,-1,2,51*,1,35*,-1
Cc1ccc(S(=O)(=O)Nc2cccc3c2O[C@@H](CN(C)CC2CC2)[C@H](C)CN([C@@H](C)CO)C3=O)cc1,x,x,-2,x,x,x
Cc1ccc(Sc2cc(C)nc(-c3ccccn3)n2)cc1,-1,2,x,0,33*,-1
COC(=O)c1c(-c2ccc(S(C)(=O)=O)cc2)sc2cc(OC)ccc12,1,7,45*,0,u,-1
Cc1ccc2oc(-c3cccc(NC(=O)c4ccc(Br)o4)c3)nc2c1,1,7,65*,4,x,0
C[C@@H]1CN([C@@H](C)CO)C(=O)c2cc(NC(=O)Nc3ccc(F)cc3)ccc2O[C@H]1CN(C)Cc1ccc(C(F)(F)F)cc1,x,x,3,x,x,x
CC(C)NC(=O)Nc1ccc2c(c1)C(=O)N([C@H](C)CO)C[C@@H](C)[C@@H](CN(C)C(=O)Nc1ccc(F)cc1)O2,x,x,1,x,x,x
CC1CCN(CCc2nc3cc(NC(=O)Nc4ccccc4)ccc3n2C)CC1,1,0,44*,0,22,-2
O=C(Nc1nnc(-c2cccnc2)s1)c1cccs1,0,6,30,1,15,-2
CC(=O)N1CCc2cc(S(=O)(=O)C(C)CC(=O)Nc3ccc(OC(F)(F)F)cc3)ccc21 (stereo not given),-4,1,45*,-3,6,-1
CN(C)c1ccc(C(=O)/C=C/c2ccccc2)cc1,2,10,68*,1,x,-1
CCCC#Cc1ccc2c(c1)O[C@@H](CN(C)C(=O)CC1CC1)[C@H](C)CN([C@@H](C)CO)S2(=O)=O,x,x,2,x,x,x
CN1C(=O)C(CC(=O)Nc2ccc(F)cc2)N(Cc2cccs2)C1=S (stereo not given),1,3,-6,3,-5,9.6*
COc1ccc(-c2ccc3c(c2)O[C@H](CN(C)CC2CCOCC2)[C@H](C)CN([C@H](C)CO)S3(=O)=O)cc1,x,x,-2,x,x,x
Cc1nnc(NC(=O)C2COc3ccccc3O2)s1 (stereo not given),1,7,46*,1,x,0
CC(C)[C@H](NC(=O)c1ccccc1Cl)C(=O)OCc1cc([N+](=O)[O-])cc2c1OCOC2,0,-1,x,-1,-5,1.0*
CC1(C(=O)NS(=O)(=O)c2cccc(C#N)c2)CCN1C(=O)C1CCCCC1 (stereo not given),2,0,0,2,35*,-1
SMILES,DAX1 StAR inh,hgDAF-12 ag,esBAF inh,hcDAF-12 act,Wnt bcat act,ssDAF12 agonist
C[C@@H]1CCCCO[C@@H](CN(C)Cc2ccncc2)[C@H](C)CN([C@@H](C)CO)C(=O)c2cc(NC(=O)CCC(F)(F)F)ccc2O1,x,x,-6,x,x,x
CC(C)(C)c1ccc(N2C(=O)Cc3c2nc(N)c(C#N)c3N)cc1,0,3,51*,2,x,0
COc1ccc(NC(=O)c2cc(-c3cccc(OC)c3)on2)cc1,0,-2,x,0,5,0
Cc1ccc(C(=O)N/N=c2\oc3ccccc3cc2C(N)=O)cc1,0,-4,1,-3,2,-1
COc1ccc(-c2cc(C(=O)N3CCCC3)no2)cc1OC,1,7,67*,0,20,-1
Cc1cc(N2Cc3ccccc3C2)ccc1C=O,2,13*,22,5,17,0
CCc1nnc(NC(=O)c2ccc(OC)cc2)s1,3,11*,28,2,17,-1
CCCN1C(=S)c2ccccc2C1c1ccccc1 (stereo not given),0,-1,-8,4,-1,1.3*
C#Cc1cccc(NC(=O)c2ccc(Cl)cc2Cl)c1,2,12*,53*,4,22,0
O=C(O)c1ccc(NC(=S)NC(=O)c2ccc(-c3ccccc3)cc2)cc1,1,1,28,1,0,-1
C=CCN=c1scc(-c2ccc(F)cc2)n1/N=C/c1ccccn1,0,-3,x,-1,-2,-1
CCN(CC)CCCn1c2c(c(SCC(=O)Nc3cccc4ccccc34)nc1=O)CCC2,3.8*,-1,8,3,-4,0
O=C1CN(C(=O)CSc2nnc3ccccn23)c2ccccc2N1,0,-2,x,3,0,1
CS(=O)(=O)Nc1ccc2c(c1)[C@H]1C[C@@H](CC(=O)NCc3ccccc3F)O[C@@H](CO)[C@H]1O2,x,x,-2,x,x,x
Cc1ccc2oc(-c3ccc(NC(=O)CC(C)C)cc3)nc2c1,2,11*,50*,2,16,0
c1ccc(-c2csc(-c3cccnc3)n2)cc1,0,11*,x,3,-1,-1
CC1CN(Cc2ccccc2)c2nc3c(c(=O)[nH]c(=O)n3C)n2C1 (stereo not given),0,0,x,-2,34*,-3
COc1ccc(-c2nn3c(=O)c(C)nnc3s2)cc1,x,x,28,x,x,x
Cc1cc(N/N=C/c2ccccc2Br)nc2ccccc12,0,3,x,1,12,-1
CO[C@@H]1CC[C@@H]2CCN(C)C(=O)C[C@@H](c3ccccc3)CN(C)C(=O)c3cc(C#N)ccc3OC[C@@H]1O2,x,x,-1,x,x,x
Cc1ccccc1CSc1nnc(-c2ccncc2)o1,1,4,22,0,0,-1
Cc1cccc(C(=O)Nc2ccc(C(=O)/C=C/c3cccnc3)cc2)c1,-1,3,42*,0,x,-1
C[C@H](CO)N1C[C@H](C)[C@@H](CN(C)C(=O)Nc2ccc(C(F)(F)F)cc2)Oc2ncc(C#C[C@@H](C)O)cc2C1=O,x,x,-7,x,x,x
O=C(C[C@@H]1C[C@H]2c3cc(NC(=O)C4CCOCC4)ccc3O[C@H]2[C@H](CO)O1)NC1CCCCC1,x,x,0,x,x,x
O=C(N[C@@H]1CC[C@H](CC(=O)N2CCCCC2)O[C@@H]1CO)c1cccc(F)c1,x,x,-5,x,x,x
O=C(Nc1ccc(F)cc1F)c1ccc2nc(N3CCOCC3)sc2c1,0,-2,42*,-1,3,-1
Cc1nn(-c2ccccc2)nc1C(=O)NN,0,0,4,0,36*,-1
